PubChem BioAssay (NCATS)
Inconclusive results are not listed. Unmarked numbers belong to inactive results. Active and inactive are the calls of the source. Calls come from the whole dose curve; as a rule, active = well fitted inhibition curve with a large enough effect; inconclusive = small, poorly fitted or top-dose-only effect; inactive = flat fitted curve, though single readings scatter.

Legend:
HEK293 = assay: Cytotoxic Profiling of Annotated Libraries Using Quantitative High-Throughput Screening (AID 1296008); conditions: Five cell lines viability, CellTiter-Glo ATP luminescence, 48-72 h; max response: active compounds read low; note: potency is the fitted concentration of half-maximal effect; for max response: % is set by controls: 0 for no effect and ±100 for the full control effect
Method in brief: (§1)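 Cells exposed to compounds for 48 or 72 hr at 37 degrees Celsius. Viability read as ATP-coupled luminescence with CellTiter-Glo after 10 min at room temperature.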

HaCat [1] = assay: as above; conditions: Five cell lines viability, CellTiter-Glo ATP luminescence, 48-72 h; max response: active compounds read low
Method in brief: as §1

NIH3T3 = assay: as above; conditions: Five cell lines viability, CellTiter-Glo ATP luminescence, 48-72 h; max response: active compounds read low
Method in brief: as §1

HACAT [2] = assay: qHTS assay to identify novel small-molecules to repurpose for Merkel cell carcinoma treatment (AID 1296009); conditions: MCC and control cell lines, CellTiter-Glo viability, 72 h; at 44.8 µM (top of the series) unless noted
Method in brief: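 Dose-response viability screen; 72 hr exposure at 37 degree celsius; CellTiter-Glo added, 10 min room temperature, luminescence read; RLUs scaled between no-cell and DMSO wells.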
Note: nearly all actives have a fitted effect of over 60% in size.

SMILES: COc1cc2c(cc1NS(=O)(=O)c1ccc(Br)cc1C)n(C)c(=O)n2C
- Potency (HEK293): 1.46 µM (active)
- max response (HaCat [1]): 0.2%
- max response (NIH3T3): 1.72%

SMILES: O=C(Nc1ccc(CN2CCOCC2)cc1)c1ccc(-c2cccc(Cl)c2)o1
- Potency (HEK293): 9.2 µM (active)
- max response (HaCat [1]): -23.4%
- max response (NIH3T3): 1.97%

SMILES: Cc1cc(-c2cnc(N)c3c(-c4ccc5scnc5c4)csc23)n(C)n1
- Potency (HEK293): 8.2 µM (active)
- max response (HaCat [1]): -13.1%
- Potency (NIH3T3): 11.6 µM (active)

SMILES: CCn1c(-c2nonc2N)nc2c(C#CC(C)(C)O)ncc(OCC3CCCNC3)c21 (stereo not drawn)
- Potency (HEK293): 0.82 µM (active)
- outcome (HaCat [1]): inactive
- outcome (NIH3T3): inactive
- outcome (HACAT [2]): inactive

SMILES: Cc1cc(NC(=O)c2cccc(NC(=O)/C=C/CN(C)C)c2)ccc1Nc1nccc(-c2cccnc2)n1
- Potency (HEK293): 9.2 µM (active)
- Potency (HaCat [1]): 8.2 µM (active)
- Potency (NIH3T3): 18.4 µM (active)

SMILES: COc1ccc(-c2ccc3c(N4CCOCC4C)nc(N4CCOCC4C)nc3n2)cc1CO (stereo not drawn)
- Potency (HEK293): 0.146 µM (active)
- Potency (HaCat [1]): 2.91 µM (active)
- Potency (NIH3T3): 0.231 µM (active)

SMILES: COc1ccc(CN2CCN(C(=O)CCNC(=O)c3ccc(C(C)(C)C)cc3)CC2)cc1
- Potency (HEK293): 7.31 µM (active)
- max response (HaCat [1]): 3.77%
- max response (NIH3T3): 3.24%

SMILES: CC(=O)NC(C(=O)O[C@H]1CCC(C)(C)[C@@H]2CC=C3C(=O)OCC3(O)[C@@]12C)C(C)C (stereo partly drawn)
- max response (HEK293): -20.5%
- max response (HaCat [1]): 3.16%
- outcome (NIH3T3): inactive

SMILES: COc1ccccc1S(=O)(=O)Nc1ccc2c(c1)CN(C)C(=O)N2
- Potency (HEK293): 6.51 µM (active)
- max response (HaCat [1]): 2.92%

SMILES: COc1cc2c(Nc3cc(F)c(Cl)c(Cl)c3)ncnc2cc1OCC1CCCN(C)CCC1
- Potency (HEK293): 8.2 µM (active)
- Potency (HaCat [1]): 0.082 µM (active)
- Potency (NIH3T3): 5.17 µM (active)

SMILES: CNC1CN(c2ccc3c(=O)c(C(=O)O)cn(-c4nccs4)c3n2)CC1OC (stereo not drawn)
- Potency (HEK293): 1.06 µM (active)
- Potency (HaCat [1]): 1.68 µM (active)
- Potency (NIH3T3): 0.211 µM (active)

SMILES: Cc1nc2ccc(-n3ncc(C(=O)c4cc5ccccc5[nH]4)c3N)cc2[nH]1
- Potency (HEK293): 5.8 µM (active)
- max response (HaCat [1]): -16.7%
- Potency (NIH3T3): 9.2 µM (active)

SMILES: COc1cccc(-c2cn(-c3ccc(CCN4CCC(O)CC4)cc3)c3ncnc(N)c23)c1
- Potency (HEK293): 8.2 µM (active)
- Potency (HaCat [1]): 5.17 µM (active)
- Potency (NIH3T3): 1.3 µM (active)

SMILES: Oc1ccc(-c2cnc3ccc(NCc4ccco4)nn23)cc1
- Potency (HEK293): 20.6 µM (active)
- Potency (HaCat [1]): 7.31 µM (active)

SMILES: C/C(=N\N=C(N)N)c1cc(NC(=O)CCCCCCCCC(=O)Nc2cc(/C(C)=N/N=C(N)N)cc(/C(C)=N/N=C(N)N)c2)cc(/C(C)=N/N=C(N)N)c1
- Potency (HEK293): 7.31 µM (active)
- outcome (HaCat [1]): inactive
- max response (NIH3T3): 0.565%
- outcome (HACAT [2]): inactive

SMILES: Cc1nc(NC(=O)N2CCCC2C(N)=O)sc1-c1ccnc(C(C)(C)C(F)(F)F)c1 (stereo not drawn)
- Potency (HEK293): 10.3 µM (active)
- Potency (HaCat [1]): 2.31 µM (active)
- Potency (NIH3T3): 9.2 µM (active)

SMILES: Nc1nc(Cl)nc2c1ncn2C1OC(CO)C(O)C1F (stereo not drawn)
- Potency (HEK293): 2.06 µM (active)
- Potency (HaCat [1]): 1.46 µM (active)
- Potency (NIH3T3): 1.03 µM (active)

SMILES: NC(=O)c1cnc(N[C@@H]2CCCC[C@H]2N)nc1Nc1cccc(-n2nccn2)c1
- Potency (HEK293): 20.6 µM (active)
- Potency (HaCat [1]): 18.4 µM (active)

SMILES: COc1cc(/C=C2\CCCN([C@@H](C)c3ccc(F)cc3)C2=O)ccc1-n1cnc(C)c1
- Potency (HEK293): 13 µM (active)
- max response (HaCat [1]): 3.5%
- max response (NIH3T3): -4.02%

SMILES: COc1cc(OC)c(NC(=O)c2ccc(Cc3cc4c(cc3C)C(C)(C)CCC4(C)C)o2)c(OC)c1
- Potency (HEK293): 20.6 µM (active)
- max response (HaCat [1]): 3.56%
- max response (NIH3T3): 4.87%

SMILES: CC(C)S(=O)(=O)NC[C@@H]1CC(c2ccc(N3CCCC3)c(F)c2)=NO1
- Potency (HEK293): 14.6 µM (active)
- max response (HaCat [1]): -20.2%
- max response (NIH3T3): -14.9%

SMILES: C=C1C(=O)O[C@@H]2/C=C(\CO)CC/C=C(/C=O)C[C@@H](O)[C@@H]12
- Potency (HEK293): 8.2 µM (active)
- Potency (HaCat [1]): 18.4 µM (active)
- Potency (NIH3T3): 16.4 µM (active)

SMILES: C=C[C@@]1(C)C=C2C(=O)C(O)=C3[C@](C)(C(=O)O)CC[C@@H]4C[C@]34[C@]2(O)C(=O)C1
- Potency (HEK293): 1.8 µM (active)
- Potency (HaCat [1]): 10.1 µM (active)
- Potency (NIH3T3): 3.6 µM (active)

SMILES: CN(c1ccc(NC(=O)Nc2ccccc2)cc1)S(=O)(=O)c1cnn(-c2ccc(F)cc2)c1
- Potency (HEK293): 16.4 µM (active)
- max response (HaCat [1]): -33.8%

SMILES: C#Cc1cccc(Nc2nc3cc(C(=O)O)ccc3c3cncnc23)c1
- Potency (HEK293): 16.4 µM (active)
- Potency (HaCat [1]): 7.31 µM (active)
- max response (NIH3T3): -50.8%
